# Results as given in PubChem BioAssay (NCI).
# The panel holds about 83,000 compounds, 20% with a hit somewhere; the sample as a whole holds those more often.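 Single-concentration screen, 48 h exposure, 96-well plates. Endpoint: percent growth. Below 10 = active.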 A number with no mark means an inactive call. Active and inactive are the calls of the source.
# Tests used:
# Experiment in all cases: NCI-60 one-dose screen, 48 h (100 = growth as untreated, 0 = no growth, -100 = all killed)
# SR leukemia = settings: 10 µM unless noted
# RPMI-8226 leukemia = settings: 10 µM unless noted
# OVCAR-8 ovarian = settings: 10 µM unless noted
# OVCAR-5 ovarian = settings: 10 µM unless noted
# OVCAR-4 ovarian = settings: 10 µM unless noted
# SK-OV-3 ovarian = settings: 10 µM unless noted
# IGROV1 ovarian = settings: 10 µM unless noted
# OVCAR-3 ovarian = settings: 10 µM unless noted
# HS 578T breast = settings: 10 µM
# NCI/ADR-RES ovarian = settings: 10 µM unless noted
# T-47D breast = settings: 10 µM unless noted
# BT-549 breast = settings: 10 µM unless noted
# MDA-MB-435 melanoma = settings: 10 µM unless noted
# SW-620 colon = settings: 10 µM unless noted
# MCF7 breast = settings: 10 µM unless noted
# HCT-116 colon = settings: 10 µM unless noted
# HCC-2998 colon = settings: 10 µM unless noted
# KM12 colon = settings: 10 µM unless noted
Compound,growth (SR leukemia),growth (RPMI-8226 leukemia),growth (OVCAR-8 ovarian),growth (OVCAR-5 ovarian),growth (OVCAR-4 ovarian),growth (SK-OV-3 ovarian),growth (IGROV1 ovarian),growth (OVCAR-3 ovarian),growth (HS 578T breast),growth (NCI/ADR-RES ovarian),growth (T-47D breast),growth (BT-549 breast),growth (MDA-MB-435 melanoma),growth (SW-620 colon),growth (MCF7 breast),growth (HCT-116 colon),growth (HCC-2998 colon),growth (KM12 colon)
CC(CN1CCN(C)CC1)CN1c2ccccc2Sc2ccc(C(F)(F)F)cc21 (stereo unspecified),-23.2% (active),71.3%,71.9%,68%,54.5%,92.4%,10.9%,42.9%,60.7%,52.8%,63.4%,61.4%,27.3%,22.6%,46.4%,21.6%,-16.7% (active),31.2%
O=C1C(Cl)=C(N/N=c2/[nH][nH]/c(=N/NC3=C(Cl)C(=O)c4ccccc4C3=O)c3ccccc23)C(=O)c2ccccc21,19.7%,33.8%,78.1%,119%,78.5%,73.6%,59.6%,66.2%,37.4%,66.1%,15.3%,83.1%,102%,60.6%,54%,61.8%,93.9%,18.5%
CC[C@H](Nc1nc(C)nc(N)c1C#N)c1nc2cccc(NCc3ccc(C(=O)NO)cc3)c2c(=O)n1-c1ccccc1,0.66% (active),10.7%,2.46% (active),22.5%,5.36% (active),-16.2% (active),5.14% (active),4.73% (active),21.6%,59.4%,0.805% (active),36.6%,16.8%,-31.5% (active),5.42% (active),3.59% (active),7.75% (active),13.3%
Cc1ccc2oc(=O)cc(-c3nc4ccc([N+](=O)[O-])cc4[nH]3)c2c1,83%,30.9%,55.6%,98.3%,31.3%,79.4%,70.6%,43.5%,63.9%,20.9%,25.4%,42.4%,64.6%,78.1%,57.2%,8.52% (active),67.2%,59.7%
COc1ccc2[nH]cc(/C=C3\C(=O)Nc4ccccc43)c2c1,2.21% (active),31.3%,31.9%,52.9%,54.6%,38.9%,-21.9% (active),35.5%,33.2%,23.1%,36.6%,48.5%,-41.6% (active),11.4%,16.3%,17.9%,36%,13.7%
COc1cc(C2Nc3ccccc3S2)cc(CN2CCOCC2)c1O (stereo unspecified),49%,81.1%,88.9%,122%,87.5%,83.3%,39%,52%,72.2%,34.2%,88.4%,84.9%,0.594% (active),50.7%,50.6%,53.2%,86.4%,55.4%
COc1ccc(NC(=O)/C=C/c2ccc(NC(=O)N3CCCC3)cc2)cn1,106%,99.5%,101%,113%,101%,101%,105%,103%,95.9%,107%,99.9%,97.4%,103%,106%,91.7%,103%,111%,103%
CC(COC(=O)c1ccccc1)N1CC2CCC(C1)O2 (stereo unspecified),93.2%,99.1%,93.9%,101%,107%,96.1%,113%,104%,105%,111%,103%,105%,98.1%,97.6%,102%,106%,110%,109%
COc1cc2cc(C(=O)Nc3ccccc3)c(N)nc2cc1OC,-35.8% (active),-21.2% (active),-44.8% (active),73%,22.3%,23%,-11.7% (active),27.8%,36.2%,-29.1% (active),-28% (active),69.9%,-84.2% (active),-68% (active),-88.4% (active),-80.2% (active),-83.4% (active),-52% (active)
CCSc1ccc([C@@H]2[C@@H](O)C(=O)N2c2cc(OC)c(OC)c(OC)c2)cc1,11.7%,8.48% (active),16.1%,54.8%,41.7%,39.1%,32.5%,-3.92% (active),46.5%,8.62% (active),76.6%,9.68% (active),-32.4% (active),22.3%,20.1%,2.13% (active),29.6%,11.3%
O=C1CC2(O)CSc3nc(=O)cc(n32)N1 (stereo unspecified),102%,99%,107%,105%,121%,102%,109%,115%,121%,112%,104%,107%,100%,112%,96%,106%,120%,102%
COc1ccc(-c2nsc3c2NC(=O)CC3c2ccc3c(c2)OCO3)cc1 (stereo unspecified),-21.6% (active),2.77% (active),26.2%,48.6%,66.8%,24.4%,19.7%,-26.3% (active),17.6%,13.9%,33.2%,53.6%,-38.5% (active),24.9%,22.7%,28.6%,39.4%,31.2%
O=C(Nc1ccc(Oc2ccc(Nc3nc4ccccc4s3)cc2)cc1)Nc1ccc(Cl)c(C(F)(F)F)c1,0.688% (active),-19.5% (active),6.28% (active),23.6%,17.7%,12.1%,17%,-3.18% (active),7.39% (active),5% (active),3.71% (active),-1.46% (active),0.432% (active),8.67% (active),4.73% (active),0.0223% (active),2.48% (active),0.448% (active)
Cc1n(Cc2ccc3ccccc3n2)cc[n+]1Cc1ccc2ccccc2c1,11.6%,-3.22% (active),11.9%,9.08% (active),7.17% (active),-2.36% (active),5.65% (active),6.35% (active),24.4%,98.7%,0.908% (active),-0.0129% (active),0.529% (active),20.6%,4.65% (active),4.92% (active),19.8%,5.21% (active)
COc1cccc(Cn2c(-c3nonc3NC(C)=O)nc3ccccc32)c1,16.3%,28.4%,50.9%,39.2%,79.9%,16.9%,56.8%,69.5%,23.6%,30.3%,42.3%,41.6%,-35% (active),28.7%,47.4%,42.7%,49.3%,30.4%
CCN(CC)CCNc1c(C)cc(CO)c(Cl)c1C,104%,105%,90.3%,117%,103%,120%,64.8%,117%,107%,101%,112%,104%,106%,105%,75%,104%,107%,113%
CN(C)c1ccc(/C=N/Nc2nnc3n2N=C(c2ccc(Cl)cc2)CS3)cc1,94.1%,82.5%,96.5%,108%,98.8%,108%,84.4%,102%,92%,94%,84.2%,90.3%,97.5%,102%,77.4%,99%,106%,101%
